# Data taken from PubChem BioAssay (NCATS).
# Records with an inconclusive call do not appear. Where a call stands in place of a potency, no number is given. A number with no mark means an inactive call. The source made the active and inactive calls. Calls come from the whole dose curve; as a rule, active = well fitted inhibition curve with a large enough effect; inconclusive = small, poorly fitted or top-dose-only effect; inactive = no such curve, though single readings can be large or run the other way.
# Assay: Primary qHTS for inhibitors of nuclear receptor binding SET domain protein 2 (NSD2) in an RCH-ACV wild type WT cells (2C) (AID 1645877); note: nearly all actives have a fitted effect of over 70% in size
# Details: RCH-ACV (leukaemia line) NSD2 WT (2C) viability, CellTiter-Glo, 72 h; series mostly up to 44.9 µM
# Source text: Assay Provider: Jonathan D. Licht, MD
# University of Florida College of Medicine, Gainesville, FL
# Mutations in epigenetic regulators are common in relapsed pediatric acute lymphoblastic leukemia (ALL). Here, we uncovered the mechanism underlying the relapse of ALL driven by an activating mutation of the NSD2 histone methyltransferase (p.E1099K). […] Correction of this mutation restored glucocorticoid sensitivity. The transcriptional response to glucocorticoids was blocked in NSD2 mutant cells due to depressed glucocorticoid receptor (GR) levels and the failure of glucocorticoids to autoactivate GR expression. […] Pre-treatment of NSD2 p.E1099K cell lines and PDX samples with PRC2 inhibitors reversed glucocorticoid resistance in vitro and in vivo.
# High-throughput drug screening of isogenic RCH-ACV cell lines was performed at the National Center for Advancing Translational Science (NCATS), National Institutes of Health as previously described (1). Briefly, isogenic RCH-ACV NSD2 p.E1099K mutant (9B) and WT cells (2C) were plated at 500 cells/well in a 1536-well plate with a 72-hour incubation with compounds prior to addition of CellTiter-Glo to assess cell viability. NCATS libraries screened include: NPC, MIPE 5.0, Kinase and NPACT. To determine compound activity in the qHTS assay, the concentration-response data for each sample was plotted and modeled by a four-parameter logistic fit yielding IC50 and efficacy (maximal response) values. The area under the curve (AUC) of the dose-response curve ensures both efficacy (magnitude of cell killing) and potency (concentration that elicits cell killing) are accounted for in the analysis of activity.
# 1. Tobie D Lee, Olivia W Lee, Kyle R Brimacombe, Lu Chen, Rajarshi Guha, Sabrina Lusvarghi, Bethilehem G Tebase, Carleen Klumpp-Thomas, Robert W Robey, Suresh V Ambudkar, Min Shen, Michael M Gottesman, Matthew D Hall. A High-Throughput Screen of a Library of Therapeutics Identifies Cytotoxic Substrates of P-glycoprotein. Mol Pharmacol. 2019, Nov;96(5):629-640.
SMILES,Potency,"activity change, negative = cell killing"
C[N+]1(CCF)[C@@H]2CC[C@H]1CC(OC(=O)C(O)(c1ccccc1)c1ccccc1)C2 (stereo not given in full),inactive,–
C[C@]12CCC(=O)C=C1CC[C@@H]1[C@H]3CC[C@](C)(O)[C@@]3(C)CC[C@@H]12,21.9 µM (active),–
Nc1ccc([As](=O)(O)O)cc1,inactive,–
Nc1ccn(C[C@@H](CO)OCP(=O)(O)O)c(=O)n1,–,-8.19% [at 9.23 µM]
COC1CC(=C(c2cccs2)c2cccs2)C[N+](C)(C)C1 (stereo not given),15 µM (active),–
COP(=S)(OC)Oc1cc(Cl)c(Cl)cc1Cl,inactive,–
c1ccc(CN2CCNCC2)cc1,inactive,–
COc1cccc([C@@]2(O)CCCC[C@@H]2CN(C)C)c1,inactive,–
CN1C(=O)NC(=O)C(C)(C2=CCCCC2)C1=O (stereo not given),inactive,–
COc1cc(CCN)cc(OC)c1OC,41.8 µM (active),–
ClCCN1CCCC1,inactive,–
CC(C)=CC1C(C(=O)OCN2C(=O)C3=C(CCCC3)C2=O)C1(C)C (stereo not given),inactive,–
CC[N+]1(CC)CCC(OC(=O)C(O)(c2ccccc2)c2ccccc2)C1 (stereo not given),inactive,–
CCN[C@@H](C)Cc1cccc(C(F)(F)F)c1,inactive,–
Nc1nc(N)nc(NC2CC2)n1,inactive,–
CCCCCCCCCC(=O)O[C@H]1CC[C@H]2[C@@H]3CCC4=CC(=O)CC[C@@H]4[C@H]3CC[C@]12C,inactive,–
CC(C)(C)NCC(O)c1ccccc1Cl (stereo not given),inactive,–
C[C@]12CC[C@H]3[C@@H](CCC4=CC(=O)CC[C@@H]43)[C@@H]1CC[C@@H]2OC(=O)CCC1CCCCC1,18.8 µM (active),–
Nc1ccccc1,inactive,–
C=CCC1(C(C)CC)C(=O)NC(=O)NC1=O (stereo not given),inactive,–

SMILES,Potency,"activity change, negative = cell killing"
COc1ccc2c3c1O[C@H]1[C@H](O)CC[C@H]4[C@@H](C2)N(C)CC[C@@]341,inactive,–
CCC1(CC)C(=O)C=CNC1=O,inactive,–
CN1CC[C@]23c4c5ccc(O)c4O[C@H]2[C@@H](O)CC[C@H]3[C@H]1C5,inactive,–
COc1c2c(cc3c1OCO3)CCN(C)C2,inactive,–
COc1cccc2c1C(=O)c1c(O)c3c(c(O)c1C2=O)C[C@@](O)(C(=O)CO)CC3OC1CC(N2CCOC(OC)C2)C(O)C(C)O1 (stereo not given in full),0.0033 µM (active),–
NC1=NC(=O)C(c2ccccc2)O1 (stereo not given),inactive,–
O=P1(N(CCCl)CCCl)NCCCO1 (stereo not given),inactive,–
Clc1cccc(SC2CCNCC2)n1,inactive,–
CCC1(c2ccc(N)cc2)CCC(=O)NC1=O (stereo not given),inactive,–
CCC(C)C(C)(COC(N)=O)COC(N)=O (stereo not given),inactive,–
C[C@@H](N)[C@@H](O)c1ccccc1,inactive,–
C[C@H]1[C@@H]2Cc3ccc(O)cc3[C@@]1(C)CCN2C,inactive,–
CCC1(c2ccccc2)C(=O)N(COC)C(=O)N(COC)C1=O,inactive,–
CN1C(=O)COc2c(C(=O)NC3CN4CCC3CC4)cc(Cl)cc21 (stereo not given),inactive,–
NC(=O)CS(=O)C(c1ccccc1)c1ccccc1 (stereo not given),inactive,–
O=c1[nH]c2ccccc2n1C1CCNCC1,inactive,–
CC(C)(C)NCC(O)c1cc(Cl)c(N)c(C(F)(F)F)c1 (stereo not given),inactive,–
CNC(C)(C)Cc1ccccc1,inactive,–
CCN(CCO)CCn1c(Cc2ccccc2)nc2c1c(=O)n(C)c(=O)n2C,inactive,–
Clc1ccc(C(c2ccc(Cl)cc2)C(Cl)(Cl)Cl)cc1,inactive,–
